“And” between values parts separate entries of the source, which are not always exact repeats. Identical values can stand only once. This is part of a sample that, as a whole, favours compounds with a hit. Of some 83,000 tested, about 20% had one in any assay.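 Percent growth is the endpoint: 0 to 100 indicates growth inhibition (40 means 60% inhibition), 0 means no net growth, and negative values indicate cell death.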 A number with no mark means an inactive call. The source made the active and inactive calls. Rule for the calls: active = growth percent below 10; inactive = the rest.
What was measured:
Experiment in all cases: NCI-60 one-dose screen, 48 h (100 = growth as untreated, 0 = no growth, -100 = all killed)
Settings in all cases: 10 µM unless noted
[1] = test system: NCI-H23 lung
[2] = test system: NCI-H226 lung
[3] = test system: NCI-H322M lung
[4] = test system: HOP-62 NSCLC
[5] = test system: NCI-H460 lung
[6] = test system: HOP-92 NSCLC
[7] = test system: NCI-H522 lung
[8] = test system: A549/ATCC NSCLC
[9] = test system: 786-0 renal
[10] = test system: COLO 205 colon

Structure (SMILES) | growth [1] | growth [2] | growth [3] | growth [4] | growth [5] | growth [6] | growth [7] | growth [8] | growth [9] | growth [10]
BrC1=C(Br)C(Br)(Br)C(Br)=C1Br | 93% | 91.7% | 107% | 101% | 102% | 105% | -15.2% (active) | 95.2% | 82.4% | 69.6%
c1cc(NCCCCN2CCOCC2)c2ccc3c(ccc4c(NCCN5CCOCC5)ccnc43)c2n1 | 70.7% | 79.6% | 72.9% | 81.5% | 40.8% | 56.8% | 82.5% | 75.9% | 79.5% | 90.5%
O=C(NCc1cccnc1)/C(=C\c1ccc(Br)cc1)S(=O)(=O)c1ccccc1 | -43.7% (active) | 7.52% (active) | 1.87% (active) | -34.1% (active) | -30.5% (active) | -2.35% (active) | -71.2% (active) | -3.53% (active) | -67.7% (active) | -84.2% (active)
Cc1[nH]c(C(=O)Nc2nc3ccc(NC(=O)CCN)cc3s2)c(Cl)c1Cl | 37.4% | 86.7% | 94% | 74.6% | 42.6% | 73.9% | 85.5% | 95.8% | 92.1% | 104%
Cc1oc2c(Cc3ccc(NC(=O)c4ccc(Cl)cc4)cc3)ncnc2c1C(=O)NO | 97.2% | 86.4% | 93.1% | 101% | 97.3% | 125% | 70.7% | 88.5% | 95% | 107%
Cc1cccc(-c2nnc(SCC(=O)Nc3ncc(Cc4ccccc4)s3)n2N2C(=O)CSC2=S)c1 | 36.7% | 31.5% | 40.1% | 30.3% | 20% | 8.49% (active) | 34.5% | 7.99% (active) | 29.8% | 66.6%
Oc1ccccc1C=Nc1ccc(N2CCN(c3ccccc3)CC2)cc1 | 93.4% | 110% | 98.2% | 74.7% | 111% | 99.5% | 95.7% | 92.1% | 94.1% | 93.7%
CCOc1nc(-c2ccccc2)cc2c(O)c(C(=O)N/N=C/c3ccc(N(C)C)cc3)[nH]c(=O)c12 | 107% | 97.1% | 113% | 65.2% | 106% | 99.9% | 80.4% | 107% | 112% | 229%
COc1cc(CNC(=O)CCCC/C=C/C(C)C)ccc1O | 101% | 94.2% and 92.4% | 124% and 88.7% | 89% and 104% | 106% and 114% | 84.4% | 83.1% and 75.5% | 106% and 115% | 107% and 101% | 101% and 111%
Cc1nn(-c2nc(-c3cc4ccccc4oc3=O)cs2)c(C)c1N=Nc1ccccc1 | 98% | 105% | 97.3% | 102% | 108% | 79.9% | 97.8% | 114% | 104% | 114%
O=C1C=CC(=O)N1c1ccc2ccccc2c1 | 93.4% and 103% | 97.6% and 111% | 118% and 103% | 101% | 110% and 111% | 81.8% and 84.1% | -58.9% (active) and -24.2% (active) | 99% | 103% and 104% | -58.5% (active) and -42.5% (active)
Cc1ccc(S(=O)(=O)OC[C@@]2(C)CC[C@]3(C)CC[C@]4(C)C(=C3C2)C=C[C@@H]2[C@@]3(C)CCCNC(C)(C)[C@@H]3CC[C@]24C)cc1 | 59.2% | 66.8% | 26.9% | 53.7% | -65.4% (active) | 28.6% | -47.1% (active) | -38.2% (active) | -90.7% (active) | -78% (active)

From PubChem BioAssay (NCI)
